# This excerpt belongs to a sample that is enriched for hits.
# Tgondii IFNg – T. gondii growth inhibition with IFN-gamma, primary screen, cell-based. Toxoplasma gondii growth in IFN-gamma-treated host cells; hits give low values. activity change, negative = inhibition, % (concentration not given with the values). actives 3.8% (n = 69,000); in the data active = activity change below about -70%, passing the limit was not always enough;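 also: host cells are HeLa cells infected with Toxoplasma gondii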
# * hit, by the source's call; i = inactive; ! = not confirmed by another sample.
SMILES,Tgondii IFNg
COc1ccc(C(=O)Nc2ccc(-c3nc(Cn4cc(C)cn4)c(C)o3)cc2)cc1F,34
COc1ccc(NC(=O)N2CCC3(CC2)Nc2cc(C)ccc2-n2cccc23)cc1OC,i
CCS(=O)(=O)N1CCCC2(CC(N(C)Cc3ccccn3)CO2)C1 (configuration not stated),0
COc1ccc(-c2nc(C(=O)Nc3ccnn3C3CCN(C)CC3)cs2)cc1,-31
Cc1cc(C)n(Cc2nc(-c3ccc(NC(=O)c4cc(F)ccc4F)cc3)oc2C)n1,-81*
C[C@H]1CCCCO[C@@H](CN(C)C(=O)C2CCCCC2)[C@@H](C)CN([C@@H](C)CO)C(=O)c2cc(NS(=O)(=O)c3ccccc3)ccc2O1,-31
CC(C)CC(=O)N1C[C@H]2CCCN(S(=O)(=O)c3ccc4c(c3)OCCO4)[C@H]2C1,8
CCCSCCCNc1nc(-c2nnc(-c3cccc(C)c3)o2)nc2ccccc12,-107*
O=C(NCc1cc(C2CC2)on1)c1cn(CC2CCCNC2)nn1 (configuration not stated),-41
c1cn(CCCn2ccnc2-c2cnc[nH]2)cn1,1
Cc1cc(C)c(C)c(S(=O)(=O)N2CCN3C(=O)CNC(=O)C3C2)c1C (configuration not stated),-4
COc1ccc(-c2nc(Cn3ccn4nc(-c5ccccc5)cc4c3=O)c(C)o2)cc1,-29
O=C(NC1CCC12CCN(C(=O)c1ccco1)CC2)c1cnccn1 (configuration not stated),3
CCCN1CCN(C(=O)C2CCC2)C(Cc2ccccc2-c2ccncc2)C1=O (configuration not stated),-17
CC(C)(C)c1nc2ccccc2c2nnc(SCc3ccccn3)n12,-79*
C[C@H](CO)N1C[C@H](C)[C@H](CN(C)C(=O)c2cc(-c3ccccc3)on2)OCc2cnnn2CCCC1=O,-76*
CC(C)[C@@H]1COCc2cn(nn2)CCC[C@@H](C)C(=O)N1,-20
OCCC1CN(C2CCN(c3ccccc3)CC2)CCN1Cc1ccccc1F (configuration not stated),10
NC(=O)Cc1cccc(C(=O)c2ccccc2)c1N,19
Nc1cccc(-c2nc3ccccc3[nH]2)c1,52
O=C(NCCn1cccn1)c1ccc(C2CCNC2)cc1 (configuration not stated),1
CN1C(C)(C)CC(Nc2nc(-c3ccccn3)nc3c2CCNC3)CC1(C)C,-4
COc1ccc(C(=O)NCCc2csc(-c3cccc(F)c3)n2)cc1,7
CCOC(=O)c1c[nH]c2ccc(OC)cc2c1=O,-88*
Cc1ccc(S(=O)(=O)Nc2ccc3c(c2)C(=O)N([C@@H](C)CO)C[C@@H](C)[C@@H](CN(C)Cc2ccc(C(F)(F)F)cc2)O3)cc1,-17
SMILES,Tgondii IFNg
CCCN1C(=O)CCc2cc(NC(=O)C(CC)c3ccccc3)ccc21 (configuration not stated),-82*
COc1ccc(CNc2nc(-c3nnc(-c4cccc(Cl)c4)o3)nc3ccccc23)cc1,-67
COc1ccc(-c2[nH]ncc2CN2CCN(C)CC2)cc1,62
CNC(=O)[C@@H]1C[C@@H](N)CN1C(=O)c1ccc(-n2nc(C)cc2C)cc1,-41
CNCCC(Oc1ccc(C(F)(F)F)cc1)c1ccccc1 (configuration not stated),-86*!
Cc1ccc(CN2CCOC3(CCN(C(=O)C4CCOC4)CC3)C2)cc1 (configuration not stated),-3
O=C(NCc1ccco1)c1c(NC(=O)C2COc3ccccc3O2)sc2c1CCC2 (configuration not stated),393
CC(C)CN1CCC2(CC1)CC1(CCN(C(=O)Nc3ccc(Cl)cc3)CC1)N(C)C2=O,6
COc1ccc(Cn2c(-c3ccncc3)n[nH]c2=O)cc1,-4
COc1ncccc1CN1CCC2(CC1)OCC(=O)NC2C (configuration not stated),-4
Cc1oc(-c2ccc(NC(=O)c3cccc(C#N)c3)cc2)nc1Cn1cccn1,21
CCn1c(SCc2nc(-c3cccc(C)c3)oc2C)nc(=O)c2c(C(=O)OC)cc(C3CC3)nc21,3
CCOCc1nnc(NC(=O)c2[nH]c3c(Cl)cccc3c2C)s1,29
C=CCN1CCCC2(CC1)CN(C(=O)Cc1c(C)[nH]c(=O)[nH]c1=O)Cc1ccccc1O2 (configuration not stated),5
Cc1cc(F)ccc1NS(=O)(=O)c1cc2c3c(c1)CCN3C(=O)CC2,-45
CCN(Cc1nc(C)no1)C(=O)CCc1cc(C)cc(C)c1,-8
Cc1ccc(-c2nnc(-c3nc(NCCc4cccs4)c4ccccc4n3)o2)cc1,-12
COc1ccc(NC(=O)N2CCC3(CC2)NC(=O)c2ccc(Cl)cc2N3C)c(C)c1,460
O=C1c2nccnc2C(=O)N1c1cc(Cl)c(-n2cccc2)cc1Cl,-12
Clc1ccc(CSc2nc(NCc3ccccc3)c3ccccc3n2)cc1,-72*
O=C(c1ccncc1)N1CCCC1c1nnn2cc(-c3ccccc3)ccc12 (configuration not stated),130
OCCCn1cnc(-c2ccccc2)c1-c1cccc2c1OCO2,61
O=S(=O)(c1ccc(F)cc1)N1C[C@H]2[C@@H](c3ccccc31)[C@@H](CO)N2Cc1ccccc1Cl,-79*
Cc1ccc(NC(=O)CN2C(=O)CCc3cc(S(=O)(=O)N4CCCC4)ccc32)cc1,38
Cc1cc(S(=O)(=O)Nc2ccc3c(c2)CCC(=O)N3CC(C)C)ccc1F,-97*
SMILES,Tgondii IFNg
CCc1ccc(CNC(=O)Cn2ncc3c(N4CCCCCC4)ncnc32)cc1,-92*
COc1ccc(S(=O)(=O)Nc2ccc3c(c2)C(=O)N([C@@H](C)CO)C[C@H](C)[C@H](CN(C)Cc2ccc(C(F)(F)F)cc2)OCCCC[C@H](C)O3)cc1,-107*
CC(NC(=O)Cn1cc(C(=O)C(=O)N2CCCC2)c2ccccc21)c1ccc2c(c1)OCCCO2 (configuration not stated),-2
O=c1[nH]c2ccccc2c2oc(-c3ccccc3)nc12,7
O=C(c1cn(-c2ccccc2)nn1)N1CCN(C(=O)c2cccs2)CC1,-27
Cc1nc(-c2ccc(Cl)cc2)sc1CCNC(=O)CC(C)C,2
CN1C[C@@H]2CCN(C(=O)Nc3cccc(Cl)c3)CC[C@H]2S1(=O)=O,-3
CN(C)C(=O)CN1CCc2ncc(Cn3cncn3)n2CC1,6
CCOC(=O)N1CCC2(CC1)OC(=O)C(C)=C2C(=O)NCc1ccc(OC)c(OC)c1,-9
Cc1ccc2[nH]c3c(c2c1)CCc1nonc1-3,-99*
Cc1c(C(=O)NCC2(O)CCCNCC2)sc2ccccc12 (configuration not stated),6
CCOC(=O)c1ccc(NC(=O)NCC(c2cccnc2)c2cn(C)c3ccccc23)cc1 (configuration not stated),i
Cc1ccc(-c2cc(-c3ccccc3)nc3sc4c(c23)CCCC4)cc1,33
Clc1ccc(SCc2csc(-c3ccno3)n2)cc1,-23

# Screening data deposited in PubChem BioAssay by Broad Institute.
